For experiment [1], the target named is Rap guanine nucleotide exchange factor 3 (Homo sapiens) (UniProt O95398). Briefly: Confirmatory qHTS for antagonist of cAMP-regulated guanine nucleotide exchange factor 3 (EPAC1) (AID 1645880). Further: nearly all actives have a fitted effect of over 55% in size. Further: potency means the concentration at half of the fitted maximal effect.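 On activity, negative = inhibition: plate controls were DMSO only for no effect and full effect of the ATA control for full effect.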 Particulars: EPAC1 Rap1B-BODIPY-GDP exchange, fluorescence; activity, negative = inhibition: at 115 µM (top of the series). An outline of the steps:
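Nucleotide exchange uses 100 nM EPAC1, 250 nM RAP1B-BODIPY-GDP and 50 uM GDP, with compounds in a concentration-titration series. After 5 min at room temperature, fluorescence (480 nm ex/540 nm em) is read every 5 min for 30 min. Data are normalized to control ATA and DMSO.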

The target is the same in experiment [2]. In words: Confirmatory qHTS for agonist of cAMP-regulated guanine nucleotide exchange factor 3 (EPAC1) (AID 1645881). Further: nearly all actives have a fitted effect of over 75% in size. Further: potency means the concentration at half of the fitted maximal effect.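 On activation: EPAC1 catalysed release of BODIPY-GDP from Rap1B seen as fluorescence loss; 100% = effect of cAMP agonist control.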
The target in experiment [3] is Rap guanine nucleotide exchange factor 4 (Homo sapiens) (UniProt Q8WZA2). In words: Confirmatory qHTS for antagonist of cAMP-regulated guanine nucleotide exchange factor 4 (EPAC2) (AID 1645885). Further: nearly all actives have a fitted effect of over 25% in size. Further: potency means the concentration at half of the fitted maximal effect. On activity change, negative = inhibition: on the % scale 0 is the no-effect control and ±100 the full control effect.
Sequence of Rap guanine nucleotide exchange factor 4 (Homo sapiens) (Q8WZA2 whole entry, looked up): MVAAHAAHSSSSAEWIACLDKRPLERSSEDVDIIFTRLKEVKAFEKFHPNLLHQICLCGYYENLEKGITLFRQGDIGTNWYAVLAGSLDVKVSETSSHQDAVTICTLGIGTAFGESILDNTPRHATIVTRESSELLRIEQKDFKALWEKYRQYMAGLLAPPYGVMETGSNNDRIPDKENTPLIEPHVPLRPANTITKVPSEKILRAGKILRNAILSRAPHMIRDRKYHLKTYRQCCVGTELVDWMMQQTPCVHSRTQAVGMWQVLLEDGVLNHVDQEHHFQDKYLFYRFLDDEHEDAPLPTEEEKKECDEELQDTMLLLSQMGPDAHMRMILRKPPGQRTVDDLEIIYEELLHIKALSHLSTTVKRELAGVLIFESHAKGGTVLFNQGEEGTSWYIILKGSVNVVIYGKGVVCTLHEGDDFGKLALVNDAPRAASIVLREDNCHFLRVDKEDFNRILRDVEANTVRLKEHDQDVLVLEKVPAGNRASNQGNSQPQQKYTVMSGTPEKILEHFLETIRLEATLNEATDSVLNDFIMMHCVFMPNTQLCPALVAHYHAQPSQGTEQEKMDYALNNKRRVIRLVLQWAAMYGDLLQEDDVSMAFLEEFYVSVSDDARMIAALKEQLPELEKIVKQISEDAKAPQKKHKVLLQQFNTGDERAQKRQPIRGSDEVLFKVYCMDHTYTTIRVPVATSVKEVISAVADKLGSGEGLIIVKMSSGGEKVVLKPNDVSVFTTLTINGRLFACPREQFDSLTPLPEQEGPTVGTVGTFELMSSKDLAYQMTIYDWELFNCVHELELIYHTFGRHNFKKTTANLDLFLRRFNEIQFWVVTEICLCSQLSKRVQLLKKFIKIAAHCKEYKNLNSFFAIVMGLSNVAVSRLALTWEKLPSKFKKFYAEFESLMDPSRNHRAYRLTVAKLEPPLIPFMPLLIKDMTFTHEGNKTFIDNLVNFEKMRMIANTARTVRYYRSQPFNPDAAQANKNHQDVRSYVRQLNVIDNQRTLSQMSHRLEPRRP
Experiment [4] deals with Rap guanine nucleotide exchange factor 3 (Homo sapiens) (UniProt O95398). Briefly: Counterscreen qHTS for antagonist of cAMP-regulated guanine nucleotide exchange factor 3 (EPAC1) (AID 1645888).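 Further: fluorescence loss as bound BODIPY-GDP is released from Rap1B; % of control where 0% means no effect.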 In short, it runs like this:
(§1)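 Measured: fluorescence of BODIPY-GDP bound to Rap1B, which falls as exchange proceeds. Conditions include 50 uM competing GDP, 5 and 30 min reads, and a later cAMP challenge for antagonist detection.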

For experiment [5] the target is unchanged. Briefly: Counterscreen qHTS for agonist of cAMP-regulated guanine nucleotide exchange factor 3 (EPAC1) (AID 1645889). Further: nearly all actives have a fitted effect of over 40% in size. Further: potency means the concentration at half of the fitted maximal effect. On activation: % of control where 0% means no effect. An outline of the steps: as §1
In experiment [6] the target is Tumor susceptibility gene 101 protein (Homo sapiens) (UniProt Q99816). Briefly: qHTS Assay for Iinhibitors of HIV-1 Budding by Blocking the Interaction of PTAP/TSG101: Hit Validation (AID 651600). Further: on the % scale 0 is the no-effect control and ±100 the full control effect; nearly all actives have a fitted effect of over 70% in size. In short, it runs like this:
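Displacement of a FITC-labeled PTAP-motif peptide (50 nM) from the Tsg101 binding domain (10 uM) was monitored by fluorescence polarization after a 20 min room-temperature incubation.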

Results filed as inconclusive are left out. Unmarked numbers belong to inactive results. Calls of active or inactive are those of the source. The call rests on the fitted dose curve; in most records, active means well fitted curve in the direction sought with a large enough effect; inconclusive means small, poorly fitted or top-dose-only effect, or another doubt; inactive means no such curve, though single readings can be large; an effect the other way counts as inactive or inconclusive.

Sequence of Rap guanine nucleotide exchange factor 3 (Homo sapiens) (O95398 whole entry, looked up): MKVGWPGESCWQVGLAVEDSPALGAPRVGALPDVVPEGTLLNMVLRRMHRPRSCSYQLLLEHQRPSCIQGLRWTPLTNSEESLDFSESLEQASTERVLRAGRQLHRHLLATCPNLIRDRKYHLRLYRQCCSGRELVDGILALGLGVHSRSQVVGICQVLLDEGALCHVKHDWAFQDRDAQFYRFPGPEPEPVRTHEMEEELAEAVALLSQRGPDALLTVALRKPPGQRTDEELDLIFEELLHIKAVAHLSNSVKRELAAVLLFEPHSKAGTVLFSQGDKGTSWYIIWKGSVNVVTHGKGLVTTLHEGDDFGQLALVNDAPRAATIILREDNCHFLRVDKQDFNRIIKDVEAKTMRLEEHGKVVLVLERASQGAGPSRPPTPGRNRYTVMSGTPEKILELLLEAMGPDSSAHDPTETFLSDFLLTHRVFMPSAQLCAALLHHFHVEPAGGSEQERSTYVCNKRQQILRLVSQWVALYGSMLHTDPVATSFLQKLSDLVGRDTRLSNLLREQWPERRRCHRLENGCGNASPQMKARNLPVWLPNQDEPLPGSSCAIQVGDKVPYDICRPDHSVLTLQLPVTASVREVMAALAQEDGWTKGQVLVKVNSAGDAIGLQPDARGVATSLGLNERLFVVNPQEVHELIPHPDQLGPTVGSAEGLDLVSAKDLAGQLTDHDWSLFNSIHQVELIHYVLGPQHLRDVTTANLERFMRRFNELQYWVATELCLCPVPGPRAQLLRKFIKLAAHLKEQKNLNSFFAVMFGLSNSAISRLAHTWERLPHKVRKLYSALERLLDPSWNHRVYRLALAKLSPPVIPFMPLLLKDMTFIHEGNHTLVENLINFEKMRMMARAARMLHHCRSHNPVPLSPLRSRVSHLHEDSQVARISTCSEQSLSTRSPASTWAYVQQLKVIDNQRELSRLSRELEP
Sequence of Tumor susceptibility gene 101 protein (Homo sapiens) (Q99816 whole entry, looked up, the tested form may be a part): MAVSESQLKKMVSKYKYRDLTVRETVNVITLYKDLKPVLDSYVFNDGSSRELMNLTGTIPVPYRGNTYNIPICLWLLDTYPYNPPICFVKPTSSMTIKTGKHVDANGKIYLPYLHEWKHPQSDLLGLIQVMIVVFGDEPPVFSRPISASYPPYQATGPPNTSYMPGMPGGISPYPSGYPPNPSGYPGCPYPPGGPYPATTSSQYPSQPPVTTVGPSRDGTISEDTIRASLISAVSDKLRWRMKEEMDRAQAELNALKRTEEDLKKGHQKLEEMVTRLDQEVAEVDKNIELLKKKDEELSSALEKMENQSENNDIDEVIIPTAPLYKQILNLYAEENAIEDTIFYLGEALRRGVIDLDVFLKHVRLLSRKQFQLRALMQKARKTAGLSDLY

`COc1cc(CN2C(=O)C(C)ON=C2c2ccccc2F)cc(OC)c1` (stereo not given): the Potency result in experiment [1], in experiment [2], in experiment [3], in experiment [4] and in experiment [5] was “inactive” in each case.
For `O=C1COc2ccc(C(=O)COC(=O)c3ccc4ccccc4n3)cc2N1`, the Potency in experiment [1] is 75.7 µM (active). The Potency result in experiment [2], in experiment [3], in experiment [4] and in experiment [5] was “inactive” throughout.
`O=C1C=C(c2ccccc2Oc2ccccc2)C[C@@H](c2ccc3c(c2)OCO3)C1`: the Potency entry in experiment [1], in experiment [2], in experiment [3], in experiment [4] and in experiment [5] was “inactive” each time.
In the case of `CCC(=O)N1CCc2cc(CNC(=O)c3ccccc3C)ccc21`, the Potency result in experiment [1], in experiment [2], in experiment [3], in experiment [4] and in experiment [5] was “inactive” each time.
`CCOc1ccc(-c2cccc(NC(=O)c3ccco3)c2)nn1`: the Potency result in experiment [1], in experiment [2], in experiment [4] and in experiment [5] was “inactive” each time. The Potency in experiment [3] was 84.9 µM (active).
`Nc1nc2ccccc2n1S(=O)(=O)c1ccc([N+](=O)[O-])cc1`: the Potency result in experiment [1], in experiment [2], in experiment [3], in experiment [4] and in experiment [5] was “inactive” throughout.
Regarding `CCOc1ccc(NC2c3ccccc3C(=O)N2Cc2ccco2)cc1` (stereo not given), the Potency result in experiment [1], in experiment [2], in experiment [3], in experiment [4] and in experiment [5] was “inactive” each time.
In the case of `O=C(O)c1ccccc1-c1ccc(/C=C/c2cc(C(F)(F)F)[nH]c(=O)n2)o1`, the Potency result in experiment [6], in experiment [1] and in experiment [3] was “inactive” each time. Besides, the Potency in experiment [2] is 89.1 µM (active). In addition, the activity change, negative = inhibition in experiment [4] is 309% [at 30.8 µM].
On to `O=C(C(=Cc1ccccc1)c1ccccc1)c1ccccc1`, for which the Potency entry in experiment [1], in experiment [2], in experiment [3], in experiment [4] and in experiment [5] was “inactive” in each case.
For `Cc1ccc([N+](=O)[O-])cc1NC(=O)CN(C1CCCCC1)S(=O)(=O)c1ccc(Cl)cc1`, the Potency result in experiment [1], in experiment [2], in experiment [4] and in experiment [5] was “inactive” in each case. For the same molecule, the Potency in experiment [3] is 8.49 µM (active).
For `O=c1onc(-c2ccccc2)n1-c1cc(Cl)cc(Cl)c1`, the Potency entry in experiment [1], in experiment [2], in experiment [3], in experiment [4] and in experiment [5] was “inactive” each time.
`Oc1[nH]c2ccccc2c1N=Nc1ccccc1F`: the Potency result in experiment [1], in experiment [2], in experiment [3] and in experiment [4] was “inactive” in each case. Moreover, the Potency in experiment [5] is 11.2 µM (active).
In the case of `CC(=O)Nc1ccc(/C(C)=N/NC(=O)c2ccc(COc3ccccc3Cl)o2)cc1`, the Potency result in experiment [1], in experiment [2] and in experiment [3] was “inactive” each time. For the same molecule, the activity change, negative = inhibition in experiment [4] was 0.248% [at 30.8 µM]. The activation in experiment [5] is 15.7% [at 30.8 µM].

These data come from PubChem BioAssay (NCATS).
